Measured values published in the supplement of paper PMC11732987, “Enantioselective OTUD7B fragment discovery through chemoproteomics screening and high-throughput optimisation” (Communications Chemistry, 2025).

Experiments:
Experiment in all cases: log2 ratio of Biotin-Ahx-Ub-VS probe labelling (fragment/DMSO); higher = less target engagement (more negative = stronger competition), active = hit call of the paper (q ≤ 0.05, log2 ratio ≤ -1)
Conditions in all cases: compound concentration: 200 uM; treatment time: 3 h
USP9X = USP9X (UniProt Q93008)
Chain of USP9X (Q93008 whole entry, the tested form may be a part): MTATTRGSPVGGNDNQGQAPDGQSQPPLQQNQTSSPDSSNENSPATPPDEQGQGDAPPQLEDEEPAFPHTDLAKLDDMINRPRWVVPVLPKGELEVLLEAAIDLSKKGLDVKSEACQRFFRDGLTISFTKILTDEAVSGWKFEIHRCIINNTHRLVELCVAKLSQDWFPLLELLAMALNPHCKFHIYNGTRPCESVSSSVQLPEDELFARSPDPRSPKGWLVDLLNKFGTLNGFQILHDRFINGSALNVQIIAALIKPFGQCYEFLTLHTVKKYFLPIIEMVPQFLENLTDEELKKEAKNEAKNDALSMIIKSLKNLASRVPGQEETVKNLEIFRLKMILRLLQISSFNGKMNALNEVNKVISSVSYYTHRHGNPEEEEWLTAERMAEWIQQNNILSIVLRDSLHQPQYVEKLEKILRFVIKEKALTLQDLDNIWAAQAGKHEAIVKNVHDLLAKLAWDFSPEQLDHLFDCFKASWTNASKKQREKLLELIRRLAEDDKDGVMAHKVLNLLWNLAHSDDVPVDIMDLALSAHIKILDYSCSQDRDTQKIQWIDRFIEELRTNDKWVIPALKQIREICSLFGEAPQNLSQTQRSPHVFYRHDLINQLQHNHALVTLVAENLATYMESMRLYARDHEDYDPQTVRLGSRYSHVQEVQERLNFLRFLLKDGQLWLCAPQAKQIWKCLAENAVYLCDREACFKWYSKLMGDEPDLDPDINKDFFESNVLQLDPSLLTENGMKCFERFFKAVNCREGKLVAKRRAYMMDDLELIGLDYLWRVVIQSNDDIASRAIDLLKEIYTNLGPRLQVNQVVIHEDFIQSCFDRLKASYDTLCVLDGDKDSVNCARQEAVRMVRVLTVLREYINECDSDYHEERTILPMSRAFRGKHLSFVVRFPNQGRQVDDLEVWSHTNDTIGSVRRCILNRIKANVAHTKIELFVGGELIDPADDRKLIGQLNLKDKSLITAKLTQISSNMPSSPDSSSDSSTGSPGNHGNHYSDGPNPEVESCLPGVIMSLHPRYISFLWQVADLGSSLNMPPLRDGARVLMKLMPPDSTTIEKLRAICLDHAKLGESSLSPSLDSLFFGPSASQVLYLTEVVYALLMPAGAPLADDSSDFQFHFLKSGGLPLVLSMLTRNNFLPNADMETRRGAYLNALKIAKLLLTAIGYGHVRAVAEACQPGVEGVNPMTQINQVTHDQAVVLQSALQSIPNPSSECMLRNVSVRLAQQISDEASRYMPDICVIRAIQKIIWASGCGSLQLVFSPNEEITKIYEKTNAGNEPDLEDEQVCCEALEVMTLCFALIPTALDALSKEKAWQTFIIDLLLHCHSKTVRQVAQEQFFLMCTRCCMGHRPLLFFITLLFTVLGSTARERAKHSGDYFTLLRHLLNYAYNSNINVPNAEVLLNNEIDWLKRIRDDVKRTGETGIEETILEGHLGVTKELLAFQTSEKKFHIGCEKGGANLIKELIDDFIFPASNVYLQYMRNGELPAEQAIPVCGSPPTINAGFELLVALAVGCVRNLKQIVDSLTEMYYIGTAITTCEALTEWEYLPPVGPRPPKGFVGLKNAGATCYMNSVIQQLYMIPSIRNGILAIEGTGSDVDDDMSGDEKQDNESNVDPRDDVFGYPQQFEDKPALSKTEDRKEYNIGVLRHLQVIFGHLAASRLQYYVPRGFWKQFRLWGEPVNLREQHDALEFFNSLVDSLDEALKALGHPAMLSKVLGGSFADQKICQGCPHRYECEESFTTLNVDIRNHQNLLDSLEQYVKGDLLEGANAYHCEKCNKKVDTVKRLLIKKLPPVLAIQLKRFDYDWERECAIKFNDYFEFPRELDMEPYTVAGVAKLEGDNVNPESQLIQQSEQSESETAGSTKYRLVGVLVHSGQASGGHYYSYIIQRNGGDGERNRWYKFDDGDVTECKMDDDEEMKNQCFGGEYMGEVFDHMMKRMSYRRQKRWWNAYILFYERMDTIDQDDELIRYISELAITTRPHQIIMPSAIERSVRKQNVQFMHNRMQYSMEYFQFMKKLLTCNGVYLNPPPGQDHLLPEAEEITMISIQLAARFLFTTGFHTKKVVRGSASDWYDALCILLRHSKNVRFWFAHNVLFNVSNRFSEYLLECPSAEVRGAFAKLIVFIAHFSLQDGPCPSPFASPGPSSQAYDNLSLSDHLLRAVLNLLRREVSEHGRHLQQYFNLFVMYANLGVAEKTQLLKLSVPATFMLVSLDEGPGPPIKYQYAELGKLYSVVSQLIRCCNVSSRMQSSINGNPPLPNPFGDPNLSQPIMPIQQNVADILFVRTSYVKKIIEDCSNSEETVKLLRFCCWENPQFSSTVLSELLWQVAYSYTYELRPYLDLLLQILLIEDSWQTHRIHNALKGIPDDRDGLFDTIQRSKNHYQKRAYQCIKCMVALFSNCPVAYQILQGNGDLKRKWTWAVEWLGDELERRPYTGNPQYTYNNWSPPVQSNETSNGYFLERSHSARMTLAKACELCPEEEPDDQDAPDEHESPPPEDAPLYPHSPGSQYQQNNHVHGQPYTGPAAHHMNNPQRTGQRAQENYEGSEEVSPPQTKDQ
In short: (§1)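 In triplicate, 495 µg of HEK293T lysate per sample was incubated with fragment at 200 µM or vehicle for 3 h. Biotin-Ahx-Ub-VS was then added to 0.5 µM final for 1 h, and labelled DUBs were captured with NeutrAvidin, digested with LysC and trypsin, and measured by diaPASEF LC-MS/MS. Data are average log2 fragment/vehicle ratios by unpaired t-test from global-median-normalised Spectronaut label-free quantities, restricted to proteins with ≥2 unique peptides.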

UniProt O00487 = target: UniProt O00487
In short: as §1

UniProt O00507 = target: UniProt O00507
Chain of UniProt O00507 (O00507 whole entry): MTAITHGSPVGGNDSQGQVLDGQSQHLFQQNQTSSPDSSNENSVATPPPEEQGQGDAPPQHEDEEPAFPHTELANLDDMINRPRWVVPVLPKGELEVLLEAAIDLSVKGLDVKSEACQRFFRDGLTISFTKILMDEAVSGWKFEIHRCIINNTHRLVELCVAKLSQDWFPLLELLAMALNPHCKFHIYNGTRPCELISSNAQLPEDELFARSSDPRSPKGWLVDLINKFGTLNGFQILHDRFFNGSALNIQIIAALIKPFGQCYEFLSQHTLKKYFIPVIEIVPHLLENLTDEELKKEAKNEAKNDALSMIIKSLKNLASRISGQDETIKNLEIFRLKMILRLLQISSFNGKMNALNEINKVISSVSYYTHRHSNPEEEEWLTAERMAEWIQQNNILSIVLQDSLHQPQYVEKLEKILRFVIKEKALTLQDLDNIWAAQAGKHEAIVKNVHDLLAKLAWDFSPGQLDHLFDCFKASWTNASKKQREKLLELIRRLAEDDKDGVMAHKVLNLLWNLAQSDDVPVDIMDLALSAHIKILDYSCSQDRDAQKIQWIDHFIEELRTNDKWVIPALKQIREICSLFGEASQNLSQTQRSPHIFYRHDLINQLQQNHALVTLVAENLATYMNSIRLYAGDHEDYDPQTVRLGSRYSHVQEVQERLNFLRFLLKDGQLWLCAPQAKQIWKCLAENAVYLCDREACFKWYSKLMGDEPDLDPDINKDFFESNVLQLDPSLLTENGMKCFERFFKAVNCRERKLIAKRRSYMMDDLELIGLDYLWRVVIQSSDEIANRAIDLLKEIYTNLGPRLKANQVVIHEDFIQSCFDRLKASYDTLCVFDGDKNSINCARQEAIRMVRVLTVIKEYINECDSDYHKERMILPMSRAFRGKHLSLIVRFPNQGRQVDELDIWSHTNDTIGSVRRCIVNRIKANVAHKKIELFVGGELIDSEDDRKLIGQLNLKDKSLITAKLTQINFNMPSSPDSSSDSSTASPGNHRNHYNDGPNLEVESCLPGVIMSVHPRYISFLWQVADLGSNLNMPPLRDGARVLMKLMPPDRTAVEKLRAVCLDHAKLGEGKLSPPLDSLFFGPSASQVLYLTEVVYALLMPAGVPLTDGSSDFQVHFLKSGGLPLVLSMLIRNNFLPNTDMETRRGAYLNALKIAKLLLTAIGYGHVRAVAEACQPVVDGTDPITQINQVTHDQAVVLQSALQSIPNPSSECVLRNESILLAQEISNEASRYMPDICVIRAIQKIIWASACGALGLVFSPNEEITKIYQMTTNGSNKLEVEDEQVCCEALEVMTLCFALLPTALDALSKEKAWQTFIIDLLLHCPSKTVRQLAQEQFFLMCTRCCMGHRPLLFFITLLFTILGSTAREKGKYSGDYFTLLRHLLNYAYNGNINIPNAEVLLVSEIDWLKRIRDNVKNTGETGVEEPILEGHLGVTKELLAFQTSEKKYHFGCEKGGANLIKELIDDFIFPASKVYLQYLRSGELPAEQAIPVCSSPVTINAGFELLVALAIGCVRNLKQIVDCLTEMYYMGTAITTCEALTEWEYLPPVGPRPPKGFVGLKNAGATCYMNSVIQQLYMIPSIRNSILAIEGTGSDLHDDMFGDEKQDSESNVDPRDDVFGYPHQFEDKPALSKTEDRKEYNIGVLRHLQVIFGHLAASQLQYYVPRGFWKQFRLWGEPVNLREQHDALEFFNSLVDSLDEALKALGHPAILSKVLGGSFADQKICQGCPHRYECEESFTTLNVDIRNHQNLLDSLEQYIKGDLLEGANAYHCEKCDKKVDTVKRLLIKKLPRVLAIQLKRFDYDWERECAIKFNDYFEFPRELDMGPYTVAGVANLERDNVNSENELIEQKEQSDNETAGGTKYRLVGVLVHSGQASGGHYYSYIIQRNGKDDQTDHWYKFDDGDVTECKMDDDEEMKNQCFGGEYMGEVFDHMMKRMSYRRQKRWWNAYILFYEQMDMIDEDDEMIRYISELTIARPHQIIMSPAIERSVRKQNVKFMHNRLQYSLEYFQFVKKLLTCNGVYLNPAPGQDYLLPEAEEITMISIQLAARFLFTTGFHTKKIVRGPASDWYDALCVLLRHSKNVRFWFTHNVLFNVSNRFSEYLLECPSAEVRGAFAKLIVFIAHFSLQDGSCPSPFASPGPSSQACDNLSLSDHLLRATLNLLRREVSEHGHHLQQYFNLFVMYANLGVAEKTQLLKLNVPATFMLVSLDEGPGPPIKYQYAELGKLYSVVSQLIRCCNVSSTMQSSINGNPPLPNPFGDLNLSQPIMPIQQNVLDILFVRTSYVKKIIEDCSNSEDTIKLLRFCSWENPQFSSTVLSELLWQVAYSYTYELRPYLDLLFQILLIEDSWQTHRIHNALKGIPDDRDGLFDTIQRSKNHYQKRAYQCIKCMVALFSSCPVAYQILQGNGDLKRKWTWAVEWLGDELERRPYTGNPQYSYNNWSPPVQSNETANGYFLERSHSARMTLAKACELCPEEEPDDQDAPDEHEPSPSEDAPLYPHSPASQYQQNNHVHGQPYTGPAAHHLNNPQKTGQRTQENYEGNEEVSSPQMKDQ
In short: as §1

UniProt P51784 = target: UniProt P51784
In short: as §1

UniProt Q5T2D3 = target: T1, UniProt Q5T2D3
T1 sequence (whole entry): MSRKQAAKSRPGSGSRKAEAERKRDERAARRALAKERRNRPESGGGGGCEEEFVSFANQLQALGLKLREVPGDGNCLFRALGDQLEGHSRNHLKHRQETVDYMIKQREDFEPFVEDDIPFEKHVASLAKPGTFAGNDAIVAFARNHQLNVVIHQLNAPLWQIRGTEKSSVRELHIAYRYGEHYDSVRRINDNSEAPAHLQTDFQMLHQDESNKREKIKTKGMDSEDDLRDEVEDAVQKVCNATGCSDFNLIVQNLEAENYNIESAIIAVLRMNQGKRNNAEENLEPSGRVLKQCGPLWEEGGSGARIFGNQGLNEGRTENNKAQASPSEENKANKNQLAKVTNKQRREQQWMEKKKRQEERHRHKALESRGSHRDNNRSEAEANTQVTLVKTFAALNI
In short: as §1

UniProt Q8TE49 = target: T2, UniProt Q8TE49
T2 sequence (whole entry): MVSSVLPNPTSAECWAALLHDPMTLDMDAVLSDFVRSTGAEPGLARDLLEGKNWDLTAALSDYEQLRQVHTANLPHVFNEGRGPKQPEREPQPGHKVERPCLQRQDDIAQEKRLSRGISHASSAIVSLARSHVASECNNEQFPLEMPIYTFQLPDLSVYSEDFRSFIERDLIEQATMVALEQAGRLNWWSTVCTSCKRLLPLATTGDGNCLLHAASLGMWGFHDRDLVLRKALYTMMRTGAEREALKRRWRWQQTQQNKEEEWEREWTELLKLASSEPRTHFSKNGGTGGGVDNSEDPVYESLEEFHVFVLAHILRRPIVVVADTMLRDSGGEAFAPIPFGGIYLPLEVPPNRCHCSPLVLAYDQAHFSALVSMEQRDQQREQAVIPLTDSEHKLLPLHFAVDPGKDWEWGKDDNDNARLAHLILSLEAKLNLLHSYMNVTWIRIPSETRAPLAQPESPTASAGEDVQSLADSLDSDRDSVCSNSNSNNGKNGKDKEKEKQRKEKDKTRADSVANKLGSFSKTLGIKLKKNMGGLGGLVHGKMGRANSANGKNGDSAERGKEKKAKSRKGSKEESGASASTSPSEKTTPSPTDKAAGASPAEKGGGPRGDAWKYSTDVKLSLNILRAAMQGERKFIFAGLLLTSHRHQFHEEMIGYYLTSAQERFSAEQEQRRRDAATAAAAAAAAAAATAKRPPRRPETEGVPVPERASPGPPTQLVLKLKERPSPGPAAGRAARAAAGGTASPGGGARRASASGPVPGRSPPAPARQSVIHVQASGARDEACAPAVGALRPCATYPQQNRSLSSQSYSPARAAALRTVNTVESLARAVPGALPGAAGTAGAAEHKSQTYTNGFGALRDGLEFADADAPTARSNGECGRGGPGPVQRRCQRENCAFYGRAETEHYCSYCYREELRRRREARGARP
In short: as §1

UniProt Q9P2H5 = target: T3, UniProt Q9P2H5
T3 sequence (whole entry): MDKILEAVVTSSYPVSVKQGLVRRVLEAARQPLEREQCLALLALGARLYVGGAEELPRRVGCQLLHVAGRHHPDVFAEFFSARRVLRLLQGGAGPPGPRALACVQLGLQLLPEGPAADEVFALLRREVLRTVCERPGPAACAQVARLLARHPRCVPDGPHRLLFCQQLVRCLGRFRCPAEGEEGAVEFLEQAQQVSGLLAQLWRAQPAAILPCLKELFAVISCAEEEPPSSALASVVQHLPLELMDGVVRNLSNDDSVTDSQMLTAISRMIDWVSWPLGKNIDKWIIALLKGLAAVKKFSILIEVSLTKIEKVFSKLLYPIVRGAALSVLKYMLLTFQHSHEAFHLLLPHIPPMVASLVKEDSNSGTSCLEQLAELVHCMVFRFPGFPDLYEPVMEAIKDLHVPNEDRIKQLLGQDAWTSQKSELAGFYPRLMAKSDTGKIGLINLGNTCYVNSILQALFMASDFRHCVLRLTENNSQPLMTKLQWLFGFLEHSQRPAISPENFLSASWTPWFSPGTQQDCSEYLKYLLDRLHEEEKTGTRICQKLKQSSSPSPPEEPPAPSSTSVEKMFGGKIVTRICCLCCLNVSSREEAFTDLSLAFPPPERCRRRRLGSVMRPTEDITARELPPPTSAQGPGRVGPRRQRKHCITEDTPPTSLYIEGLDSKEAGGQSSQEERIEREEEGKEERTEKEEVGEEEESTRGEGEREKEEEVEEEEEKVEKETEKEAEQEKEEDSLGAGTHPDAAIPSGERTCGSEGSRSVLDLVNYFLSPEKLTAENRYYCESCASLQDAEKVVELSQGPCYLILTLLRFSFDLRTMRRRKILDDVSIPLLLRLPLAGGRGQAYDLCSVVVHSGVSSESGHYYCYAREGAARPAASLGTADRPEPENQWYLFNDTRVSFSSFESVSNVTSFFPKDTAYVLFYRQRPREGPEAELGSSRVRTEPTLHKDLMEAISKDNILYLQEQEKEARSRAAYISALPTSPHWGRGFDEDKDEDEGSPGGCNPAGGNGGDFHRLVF
In short: as §1

UniProt Q9UGI0 = target: T4, UniProt Q9UGI0
T4 sequence (whole entry): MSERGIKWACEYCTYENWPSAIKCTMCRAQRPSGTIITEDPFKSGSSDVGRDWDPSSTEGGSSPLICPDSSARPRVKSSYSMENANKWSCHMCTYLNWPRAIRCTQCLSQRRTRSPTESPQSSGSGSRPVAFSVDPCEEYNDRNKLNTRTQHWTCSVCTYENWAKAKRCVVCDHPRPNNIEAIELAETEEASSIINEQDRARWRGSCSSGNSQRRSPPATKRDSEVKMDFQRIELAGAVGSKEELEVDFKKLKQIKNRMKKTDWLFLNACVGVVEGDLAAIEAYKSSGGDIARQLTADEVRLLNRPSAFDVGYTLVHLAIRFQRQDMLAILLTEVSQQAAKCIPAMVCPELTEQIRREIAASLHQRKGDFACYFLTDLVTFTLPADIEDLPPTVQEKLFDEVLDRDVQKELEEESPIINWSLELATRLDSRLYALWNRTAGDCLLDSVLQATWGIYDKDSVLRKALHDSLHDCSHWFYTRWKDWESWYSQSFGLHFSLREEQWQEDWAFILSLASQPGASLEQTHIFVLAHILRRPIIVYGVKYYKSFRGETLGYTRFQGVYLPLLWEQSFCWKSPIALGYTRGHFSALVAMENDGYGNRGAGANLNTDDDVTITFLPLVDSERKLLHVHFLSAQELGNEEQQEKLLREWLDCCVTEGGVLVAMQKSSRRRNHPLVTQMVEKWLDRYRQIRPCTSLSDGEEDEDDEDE
In short: as §1

YOD1 = target: T5, YOD1 (UniProt Q5VVQ6)
T5 sequence (whole entry): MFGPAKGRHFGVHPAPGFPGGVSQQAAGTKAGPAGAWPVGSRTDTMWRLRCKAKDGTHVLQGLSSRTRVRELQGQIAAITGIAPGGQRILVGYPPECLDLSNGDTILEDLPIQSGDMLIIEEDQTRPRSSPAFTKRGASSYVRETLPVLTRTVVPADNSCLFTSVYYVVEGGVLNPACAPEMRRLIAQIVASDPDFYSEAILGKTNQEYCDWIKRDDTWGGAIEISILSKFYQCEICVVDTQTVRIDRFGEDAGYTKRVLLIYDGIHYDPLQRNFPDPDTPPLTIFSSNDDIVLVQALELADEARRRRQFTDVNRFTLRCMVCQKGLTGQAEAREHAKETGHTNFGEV
In short: as §1

Measured: log2 ratio of Biotin-Ahx-Ub-VS probe labelling

O=C(CCl)N1CCC[C@@H]1c1ccon1
inactive: USP9X -0.32 | UniProt O00487 -0.227 | UniProt O00507 -0.592 | UniProt P51784 -0.16 | UniProt Q5T2D3 -0.395 | UniProt Q8TE49 -0.398 | UniProt Q9P2H5 -0.248 | UniProt Q9UGI0 -0.626 | YOD1 -0.749
